Measurements: PubChem BioAssay (NCATS)
Records with an inconclusive call do not appear. A number with no mark means an inactive call. The source made the active and inactive calls. Calls come from the whole dose curve; as a rule, active = well fitted activation curve with a large enough effect; inconclusive = small, poorly fitted or top-dose-only effect; inactive = no such curve, though single readings can be large or run the other way.

These compounds were tested against Cellular tumor antigen p53 (Homo sapiens) (UniProt P04637) (assay: Primary qHTS for small molecule compounds that upregulate eGFP-tagged delta133p53alpha (in N-terminal) cells. (AID 2060322; note: nearly all actives have a fitted effect of over 75% in size;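 for activation: series mostly up to about 56 µM; 0% = DMSO vehicle and 100% = reference activator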)). Conditions: NCI-H358 eGFP-delta133p53alpha fluorescence, 24 h; activation: stronger effect = higher value.
Sequence of Cellular tumor antigen p53 (Homo sapiens) (P04637 whole entry, looked up): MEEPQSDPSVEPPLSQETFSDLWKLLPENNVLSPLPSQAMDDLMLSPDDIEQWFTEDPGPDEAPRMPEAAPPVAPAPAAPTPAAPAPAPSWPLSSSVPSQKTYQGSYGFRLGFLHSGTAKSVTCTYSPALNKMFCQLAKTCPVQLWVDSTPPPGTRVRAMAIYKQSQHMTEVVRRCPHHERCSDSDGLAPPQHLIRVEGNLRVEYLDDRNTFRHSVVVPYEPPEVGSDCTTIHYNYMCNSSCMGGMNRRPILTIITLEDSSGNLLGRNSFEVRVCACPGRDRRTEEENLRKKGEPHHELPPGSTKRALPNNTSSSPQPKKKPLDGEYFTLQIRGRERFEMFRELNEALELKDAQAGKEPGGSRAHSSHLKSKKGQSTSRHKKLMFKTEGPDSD
How it was run: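 NCI-H358 cells pre-induced 24 h with 10 ng/ml doxycycline to express N-terminal eGFP-delta133p53alpha, then dosed 24 h at 37C without doxycycline; fixed, Hoechst-stained, GFP intensity by laser scanning cytometry, normalized to DMSO (0%) and 57.5 uM 5-azacytidine (100%).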
Potency is the fitted concentration of half-maximal effect.

Structure (SMILES)	Potency	activation
Cn1cc(C=CC(=O)c2cccc(F)c2)cc1C=CC(=O)NO	38.5 µM (active)	–
CC[C@H]1OC(=O)[C@H](C)C(=O)[C@H](C)[C@@H](O[C@H]2O[C@H](C)C[C@H](N(C)C)[C@@H]2O)[C@](C)(OC)C[C@@H](C)C(=O)[C@H](C)[C@H]2N(CCCCn3cnc(-c4cccnc4)c3)C(=O)O[C@]12C	–	1.46%
CC(NC(CCc1ccccc1)C(=O)O)C(=O)N1C(=O)N(C)CC1C(=O)O (stereo not drawn)	–	-13.4%
CCCC(=O)O[C@]1(C(=O)CCl)[C@@H](C)C[C@H]2[C@@H]3CCC4=CC(=O)C=C[C@]4(C)[C@@]3(F)C(=O)C[C@@]21C	–	-8.37%
CC(C)CCCC(C)CCCC(C)CCCCC(C)CCCC(C)CCCC(C)C (stereo not drawn)	–	14.1%
CC(=C(CCOC(=O)C(C)C)SSC(CCOC(=O)C(C)C)=C(C)N(C=O)Cc1cnc(C)nc1N)N(C=O)Cc1cnc(C)nc1N	–	-4.18%
C#C[C@]1(O)CC[C@@H]2[C@@H]3CCC4=CC(=O)CC[C@@H]4[C@H]3CC[C@@]21CC	–	25.3%
O=C1OC(OC(=O)c2cccnc2Nc2cccc(C(F)(F)F)c2)c2ccccc21 (stereo not drawn)	–	-25.4%
CCCCCC1Nc2cc(C(F)(F)F)c(S(N)(=O)=O)cc2S(=O)(=O)N1 (stereo not drawn)	–	-4.18%
NC(=O)NS(=O)(=O)c1ccc(N)cc1	–	7.53%
CNC(=O)c1c(I)c(NC(=O)CCCCC(=O)Nc2c(I)c(C(=O)O)c(I)c(C(=O)NC)c2I)c(I)c(C(=O)O)c1I	–	-10%
O=C(CCCCCCSc1ccc2ccccc2c1)NO	–	0%
Cc1cccc(N(C)C(=S)Oc2ccc3c(c2)C2CCC3C2)c1 (stereo not drawn)	–	-15.1%
O=C(/C=C/c1ccccc1)OC[C@H]1O[C@@H](OC(=O)c2cc(O)c(O)c(O)c2)[C@H](O)[C@@H](O)[C@@H]1O	–	-19.1%
CCCCCCc1ccc(O)cc1O	–	3.35%
COc1cc(N)c(Cl)cc1C(=O)NC1CCN(Cc2ccccc2)CC1	–	17.6%
Cc1ncc(CO)c(CO)c1O	–	-24.3%
CCn1cc(C(=O)O)c(=O)c2cnc(N3CCCC3)nc21	–	3.95%
COc1ccc2c(c1)CCCC2=O	–	18.6%
CC(C(=O)O)c1ccc(C(=O)c2ccccc2)s1 (stereo not drawn)	–	0%
C[C@H](N)C(=O)N[C@@H](C)C(=O)NC1[C@H]2CN(c3nc4c(cc3F)c(=O)c(C(=O)O)cn4-c3ccc(F)cc3F)C[C@@H]12 (stereo partly drawn)	–	-33.3%
CCN(CC)CCNC(=O)COc1ccc(Cl)cc1	–	19.2%
Cc1cc(O)c2c(O)c3c(O)cccc3cc2c1	–	0.837%
